PubChem BioAssay AID1159580 (chemical genetic matrix, 2015)
About 2,000 (36%) of roughly 5,500 compounds were called active. Not shown: some 18% with an inconclusive outcome. The list shows a part of the results. A number with no mark means an inactive call. Cut-off read from the data, not from the text of the source: active = normalized growth mostly below about 0.91 (no sharp cut-off); inconclusive = no clear call, values can overlap the other calls; inactive = mostly above about 0.92.

Experiment: chemical genetic growth profiling, strain panel (AID 1159580);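 note: tested at 20 µM; growth read once vehicle control cultures reached saturation at 30 °C; 1 = growth at the plate median or of vehicle wells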
Conditions: S. cerevisiae deletion strains, growth OD
[1] = locus YAR019C, strain CDC15, stronger effect = lower value
[2] = locus YBL105C, strain PKC1, stronger effect = lower value
[3] = locus YBR135W, strain CKS1, stronger effect = lower value
[4] = locus YBR136W, strain MEC1, stronger effect = lower value
[5] = locus YBR160W, strain CDC28, stronger effect = lower value
[6] = locus YDL017W, strain CDC7, stronger effect = lower value
[7] = locus YDL028C, strain MPS1, stronger effect = lower value
[8] = locus YDL101C, strain DUN1, stronger effect = lower value
[9] = locus YDL108W, strain KIN28, stronger effect = lower value
[10] = locus YDL132W, strain cdc53, stronger effect = lower value
[11] = locus YDL214C, strain PRR2, stronger effect = lower value
[12] = locus YDR052C, strain DBF4, stronger effect = lower value
[13] = locus YDR054C, strain cdc34, stronger effect = lower value
[14] = locus YDR226W, strain ADK1, stronger effect = lower value
[15] = locus YDR477W, strain SNF1, stronger effect = lower value
[16] = locus YER123W, strain YCK3, stronger effect = lower value
[17] = locus YER133W, strain GLC7, stronger effect = lower value
[18] = locus YFL009W, strain cdc4, stronger effect = lower value
[19] = locus YFL029C, strain CAK1, stronger effect = lower value
[20] = locus YFR003C, strain YPI1, stronger effect = lower value
[21] = locus YFR019W, strain FAB1, stronger effect = lower value
[22] = locus YFR028C, strain CDC14, stronger effect = lower value
[23] = locus YGR040W, strain KSS1, stronger effect = lower value
[24] = locus YGR052W, strain FMP48, stronger effect = lower value
[25] = locus YGR092W, strain DBF2, stronger effect = lower value
[26] = locus YHR030C, strain SLT2, stronger effect = lower value
[27] = locus YHR079C, strain IRE1, stronger effect = lower value
[28] = locus YHR082C, strain KSP1, stronger effect = lower value
[29] = locus YHR205W, strain SCH9, stronger effect = lower value
[30] = locus YIL147C, strain SLN1, stronger effect = lower value
[31] = locus YJL095W, strain BCK1, stronger effect = lower value
[32] = locus YJL128C, strain PBS2, stronger effect = lower value
[33] = locus YJL157C, strain FAR1, stronger effect = lower value
[34] = locus YJR016C, strain ILV3, stronger effect = lower value
[35] = locus YJR066W, strain TOR1 (second series), stronger effect = lower value
[36] = locus YJR066W, strain TOR1, stronger effect = lower value
[37] = locus YKL048C, strain ELM1, stronger effect = lower value
[38] = locus YKL067W, strain YNK1, stronger effect = lower value
[39] = locus YKL101W, strain HSL1, stronger effect = lower value
[40] = locus YKL193C, strain SDS22, stronger effect = lower value
[41] = locus YKL203C, strain TOR2, stronger effect = lower value
[42] = locus YLR113W, strain HOG1, stronger effect = lower value
[43] = locus YLR133W, strain CKI1, stronger effect = lower value
[44] = locus YLR403W, strain SFP1, stronger effect = lower value
[45] = locus YML070W, strain DAK1, stronger effect = lower value
[46] = locus YMR001C, strain CDC5, stronger effect = lower value
[47] = locus YMR205C, strain PFK2 (second series), stronger effect = lower value
[48] = locus YMR277W, strain FCP1, stronger effect = lower value
[49] = locus YNL006W, strain LST8, stronger effect = lower value
[50] = locus YNL020C, strain ARK1, stronger effect = lower value
[51] = locus YNL161W, strain CBK1, stronger effect = lower value
[52] = locus YNL183C, strain NPR1, stronger effect = lower value
[53] = locus YNL207W, strain RIO2, stronger effect = lower value
[54] = locus YNL222W, strain SSU72, stronger effect = lower value
[55] = locus YNL307C, strain MCK1 (second series), stronger effect = lower value
[56] = locus YOL078W, strain AVO1, stronger effect = lower value
[57] = locus YOL136C, strain PFK27, stronger effect = lower value
[58] = locus YOR061W, strain CKA2, stronger effect = lower value
[59] = locus YOR119C, strain RIO1, stronger effect = lower value
[60] = locus YOR231W, strain MKK1, stronger effect = lower value
[61] = locus YOR329C, strain SCD5, stronger effect = lower value
[62] = locus YPL031C, strain PHO85, stronger effect = lower value
[63] = locus YPL153C, strain RAD53, stronger effect = lower value
[64] = locus YPL204W, strain HRR25, stronger effect = lower value
[65] = locus YPL209C, strain IPL1, stronger effect = lower value
[66] = locus YPL256C, strain CLN2, stronger effect = lower value
[67] = locus YPR025C, strain CCL1, stronger effect = lower value
[68] = locus YPR106W, strain ISR1, stronger effect = lower value
[69] = locus YPR111W, strain DBF20, stronger effect = lower value
[70] = strain NNK1, stronger effect = lower value
[71] = strain TSCII, stronger effect = lower value

For `COc1ccc(C(=O)NCc2csc3ccc(Cl)cc23)cc1OC`, the normalized growth [1] was 0.971, the normalized growth [2] was 0.97 and the normalized growth [3] was 0.985. It also gave a normalized growth [4] of 0.975, a normalized growth [5] of 0.975 and a normalized growth [6] of 0.982. It also gave a normalized growth [7] of 0.986, a normalized growth [8] of 0.973 and a normalized growth [9] of 0.981. For the same molecule, the normalized growth [10] was 0.979, the normalized growth [11] was 0.986 and the normalized growth [12] was 0.971. It also gave a normalized growth [13] of 0.955, a normalized growth [14] of 0.975 and a normalized growth [15] of 0.982. For the same molecule, the normalized growth [16] was 0.977, the normalized growth [17] was 0.978 and the normalized growth [18] was 0.97. The normalized growth [19] was 0.974, the normalized growth [20] was 0.977 and the normalized growth [21] was 1. It also gave a normalized growth [22] of 0.977, a normalized growth [23] of 0.994 and a normalized growth [24] of 1.05. For the same molecule, the normalized growth [25] was 0.981, the normalized growth [26] was 1.03 and the normalized growth [27] was 1.01. For the same molecule, the normalized growth [28] was 1.05, the normalized growth [29] was 0.972 and the normalized growth [30] was 0.975. For the same molecule, the normalized growth [31] was 1.05, the normalized growth [32] was 0.92 and the normalized growth [33] was 0.988. It also gave a normalized growth [34] of 0.975, a normalized growth [35] of 1.01 and a normalized growth [36] of 1.07. It also gave a normalized growth [37] of 0.98, a normalized growth [38] of 0.987 and a normalized growth [39] of 0.994. The normalized growth [40] was 0.977, the normalized growth [41] was 1.05 and the normalized growth [42] was 0.92. For the same molecule, the normalized growth [43] was 0.976, the normalized growth [44] was 0.994 and the normalized growth [45] was 0.983. It also gave a normalized growth [46] of 0.979, a normalized growth [47] of 0.986 and a normalized growth [48] of 0.973. The normalized growth [49] was 0.983, the normalized growth [50] was 0.985 and the normalized growth [51] was 0.975. For the same molecule, the normalized growth [52] was 0.999, the normalized growth [53] was 0.962 and the normalized growth [54] was 0.972. It also gave a normalized growth [55] of 0.972, a normalized growth [56] of 0.977 and a normalized growth [57] of 0.98. For the same molecule, the normalized growth [58] was 1, the normalized growth [59] was 1.05 and the normalized growth [60] was 0.983. The normalized growth [61] was 0.975, the normalized growth [62] was 0.994 and the normalized growth [63] was 0.995. The normalized growth [64] was 0.974, the normalized growth [65] was 0.972 and the normalized growth [66] was 0.947. For the same molecule, the normalized growth [67] was 0.976, the normalized growth [68] was 0.966 and the normalized growth [69] was 0.954. It also gave a normalized growth [70] of 0.97 and a normalized growth [71] of 0.984.
For `NNC(=O)c1csc(Cc2c(Cl)sc3ccc(Cl)cc23)n1`, the normalized growth [1] was 0.979, the normalized growth [2] was 0.983 and the normalized growth [3] was 1. For the same molecule, the normalized growth [4] was 0.993, the normalized growth [5] was 0.996 and the normalized growth [6] was 0.985. It also gave a normalized growth [7] of 0.996, a normalized growth [8] of 0.985 and a normalized growth [9] of 1. For the same molecule, the normalized growth [10] was 0.975, the normalized growth [11] was 1.02 and the normalized growth [12] was 0.986. For the same molecule, the normalized growth [13] was 0.968, the normalized growth [14] was 0.996 and the normalized growth [15] was 0.979. For the same molecule, the normalized growth [16] was 1.01, the normalized growth [17] was 0.979 and the normalized growth [18] was 0.991. The normalized growth [19] was 0.971, the normalized growth [20] was 0.994 and the normalized growth [21] was 0.992. It also gave a normalized growth [22] of 0.994, a normalized growth [23] of 0.988 and a normalized growth [24] of 1.11. For the same molecule, the normalized growth [25] was 0.969, the normalized growth [26] was 1 and the normalized growth [27] was 0.977. The normalized growth [28] was 1.04, the normalized growth [29] was 1.01 and the normalized growth [30] was 0.99. For the same molecule, the normalized growth [31] was 0.994, the normalized growth [32] was 0.998 and the normalized growth [33] was 0.994. For the same molecule, the normalized growth [34] was 0.981, the normalized growth [35] was 0.983 and the normalized growth [36] was 1.05. The normalized growth [37] was 1, the normalized growth [38] was 1 and the normalized growth [39] was 1.02. It also gave a normalized growth [40] of 0.983, a normalized growth [41] of 1.04 and a normalized growth [42] of 1.07. The normalized growth [43] was 1, the normalized growth [44] was 0.978 and the normalized growth [45] was 1.01. The normalized growth [46] was 0.989, the normalized growth [47] was 1.01 and the normalized growth [48] was 0.981. The normalized growth [49] was 0.998, the normalized growth [50] was 0.999 and the normalized growth [51] was 0.983. The normalized growth [52] was 1.03, the normalized growth [53] was 0.983 and the normalized growth [54] was 0.986. It also gave a normalized growth [55] of 1.01, a normalized growth [56] of 0.976 and a normalized growth [57] of 1. For the same molecule, the normalized growth [58] was 1.01, the normalized growth [59] was 1.07 and the normalized growth [60] was 0.986. The normalized growth [61] was 0.99, the normalized growth [62] was 0.984 and the normalized growth [63] was 0.974. The normalized growth [64] was 0.971, the normalized growth [65] was 0.984 and the normalized growth [66] was 1.03. For the same molecule, the normalized growth [67] was 0.995, the normalized growth [68] was 0.998 and the normalized growth [69] was 0.992. The normalized growth [70] was 0.984 and the normalized growth [71] was 0.982.
Molecule `CNC(=O)n1nc(C)c(Cc2csc3ccc(Cl)cc23)c1C` has a normalized growth [1] of 0.995, a normalized growth [2] of 0.998 and a normalized growth [3] of 0.984. It also gave a normalized growth [4] of 0.997, a normalized growth [5] of 0.991 and a normalized growth [6] of 0.994. For the same molecule, the normalized growth [7] was 0.997, the normalized growth [8] was 1.01 and the normalized growth [9] was 0.993. The normalized growth [10] was 1, the normalized growth [11] was 0.943 and the normalized growth [12] was 1. The normalized growth [13] was 0.99, the normalized growth [14] was 0.99 and the normalized growth [15] was 0.976. The normalized growth [16] was 0.906, the normalized growth [17] was 0.959 and the normalized growth [18] was 0.999. For the same molecule, the normalized growth [19] was 0.993, the normalized growth [20] was 0.993 and the normalized growth [21] was 0.928. For the same molecule, the normalized growth [22] was 0.978, the normalized growth [23] was 0.95 and the normalized growth [24] was 0.989. The normalized growth [25] was 0.949, the normalized growth [26] was 0.935 and the normalized growth [27] was 0.893. The normalized growth [28] was 0.936, the normalized growth [29] was 0.921 and the normalized growth [30] was 0.993. For the same molecule, the normalized growth [31] was 0.94, the normalized growth [32] was 0.934 and the normalized growth [33] was 0.961. For the same molecule, the normalized growth [34] was 0.994, the normalized growth [35] was 0.931 and the normalized growth [36] was 1.02. For the same molecule, the normalized growth [37] was 0.983, the normalized growth [38] was 0.91 and the normalized growth [39] was 0.951. It also gave a normalized growth [40] of 0.991, a normalized growth [41] of 0.996 and a normalized growth [42] of 0.902. For the same molecule, the normalized growth [43] was 0.937, the normalized growth [44] was 0.942 and the normalized growth [45] was 0.917. The normalized growth [46] was 0.988, the normalized growth [47] was 0.933 and the normalized growth [48] was 0.988. The normalized growth [49] was 0.988, the normalized growth [50] was 0.934 and the normalized growth [51] was 0.993. The normalized growth [52] was 0.896, the normalized growth [53] was 0.993 and the normalized growth [54] was 0.992. For the same molecule, the normalized growth [55] was 0.925, the normalized growth [56] was 0.991 and the normalized growth [57] was 0.926. For the same molecule, the normalized growth [58] was 0.957, the normalized growth [59] was 1.03 and the normalized growth [60] was 0.894. For the same molecule, the normalized growth [61] was 0.997, the normalized growth [62] was 0.966 and the normalized growth [63] was 0.936. The normalized growth [64] was 0.926, the normalized growth [65] was 0.993 and the normalized growth [66] was 0.855 (active). The normalized growth [67] was 0.998, the normalized growth [68] was 0.999 and the normalized growth [69] was 0.979. It also gave a normalized growth [70] of 0.991 and a normalized growth [71] of 0.989.
